Source: PubChem
3CLpro inhibitor – SARS-CoV 3CLpro protease inhibitors, primary screen, biochemical, quenched FRET | 290,000 tested, 0.14% active | inhibition, % at 6 µM | recombinant SARS-CoV 3CLpro, quenched FRET peptide cleavage | Replicase polyprotein 1ab (Severe acute respiratory syndrome coronavirus), P0C6X7; in the data active = inhibition above about 12%
BJeLR lethal – MLPCN primary cell-based screen for lethality selective to Ras in HRASV12 cells; inhibition, % (concentration not given with the values); AID 1554, 2009; BJeLR (HRASV12) viability, CellTiter-Glo ATP luminescence, 48 h; 300,000 tested, 0.17% active; in the data active = inhibition above about 50%
VHR inh abs – VHR1 phosphatase inhibitors, primary screen, biochemical, absorbance, uHTS; recombinant VHR phosphatase, pNPP absorbance; Dual specificity protein phosphatase 3 (Homo sapiens), P51452; inhibition, % at 13.3 µM; AID 1654, 2009; 290,000 tested, 0.52% active; in the data active = inhibition above about 50%
Target sequence (P51452 whole entry, looked up): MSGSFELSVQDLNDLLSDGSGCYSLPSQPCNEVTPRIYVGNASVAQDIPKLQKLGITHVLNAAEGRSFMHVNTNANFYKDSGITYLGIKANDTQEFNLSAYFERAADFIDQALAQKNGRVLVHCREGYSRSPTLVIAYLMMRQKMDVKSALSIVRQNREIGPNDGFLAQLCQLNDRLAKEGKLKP
PrPC TRFRET – inhibitors of human cell surface prion protein PrPC, primary screen, cell-based, TR-FRET; Major prion protein (Homo sapiens), P04156; inhibition, % at 13.8 µM; TR-FRET read-out; 370,000 tested, 0.43% active; AID 720596, 2013; in the data active = inhibition above about 24%; note: 0% = median of the test wells and 100% = reference compound wells
Numbers without * were called inactive; · = no result given. Rows were chosen to be rich in hits. Some 1.1% of all compounds tested hit in one or more screens of this group.

SMILES | 3CLpro inhibitor | BJeLR lethal | VHR inh abs | PrPC TRFRET
C=C(C=O)C[C@@H]1C[C@H](O)C2OC3C[C@]4(C)OC5/C=C\CC6OC7C(CC=CCC6OC5CCCC4OC3CC2O1)OC1CC2OC3CC(=O)OC3C[C@@H](C)C[C@@]2(C)OC1C[C@@H]7C (stereo partly specified) | · | 95* | -4 | ·
Cc1ccc(-c2nc3ncccc3o2)cc1NC(=O)c1ccc2c(c1)OCO2 | · | · | · | 7
Cc1cc(C(=O)N/N=C/c2ccc(-c3cccc(Cl)c3Cl)o2)n[nH]1 | -2 | -7 | 51* | -5
CCCCn1c(NC(=O)c2ccccc2)c(C#N)c2nc3ccccc3nc21 | 2 | · | 33 | -7
COc1ccc2[nH]c(=O)c(CN(Cc3cccs3)S(=O)(=O)c3cccc4nsnc34)cc2c1 | 3 | 52* | -13 | 1
Cc1cc(C)nc(SC2=CS(=O)(=O)c3ccccc32)n1 | -1 | -19 | 6 | -3
O=C1Nc2ccccc2/C1=N/N=C/c1ccc(-c2ccc([N+](=O)[O-])cc2)o1 | 0 | 6 | 54* | 3
C=C1C(=O)O[C@H]2C[C@@H](C)[C@@H]3C=CC(=O)[C@@]3(C)C[C@H]12 | · | 27 | -8 | 26*
Cc1cc(C)cc(Nc2nc3ccc(C)cc3n3cnnc23)c1 | 3 | -4 | · | -3
CN(C)CCCNc1ccc(-c2n[nH]c(=O)c3ccccc23)cc1[N+](=O)[O-] | -1 | -2 | 55* | -42
CC(C)(C)OC(=O)N1CCC(C(=O)Nc2cccc(C(=O)NCc3ccccc3)c2)CC1 | · | · | · | 18
COc1ccc(C(=O)Oc2ccc(C)cc2)cc1S(=O)(=O)N1CCOCC1 | · | · | · | 6
CCOc1ccc(C(=O)Nc2cccc3nsnc23)cc1[N+](=O)[O-] | 4 | 2 | 56* | -1
COC(=O)[C@]12C[C@H](CC(=O)NCc3cccc(C(F)(F)F)c3)C(=O)N(Cc3ccccc3)C1=C[C@H](C1CCCC1)O[C@@H]2C | · | · | · | 2
CCC1CCCCN1CCCNC(=O)CCC(=O)N1CC(C)Oc2ccccc21 (stereo unspecified) | -2 | 13 | 53* | -4
COc1cccc(-c2ccc(CC[C@H]3O[C@H]4CC[C@H](CO)O[C@H]4C[C@H]3NS(C)(=O)=O)cc2)c1 | · | · | · | 3
OC(c1cc(-c2ccc(Cl)cc2)nc2ccccc12)C1CCCCN1 (stereo unspecified) | -5 | 126* | 22 | -9
CC(=O)Nc1ccc(NC(=O)CN(c2cccc([N+](=O)[O-])c2)S(C)(=O)=O)cc1 | -2 | 69* | 21 | -11
O=C(NCCN1CCOCC1)Nc1ccc(Cl)cc1 | 0 | 2 | -11 | 1
Cc1ccc(-c2csc3ncn(C(C)C(=O)O)c(=O)c23)cc1 (stereo unspecified) | 0 | -8 | 4 | 5
CC(=O)OC[C@H]1O[C@@H](Oc2cc3ccc(=O)oc3cc2OC(C)=O)[C@H](OC(C)=O)[C@@H](OC(C)=O)[C@@H]1OC(C)=O | · | · | · | -4
CN(C)c1cccc(C(=O)NCCCSc2ccccc2)c1 | 5 | -6 | 37 | 5
N#CC1=C(N)SC(N)=C(C#N)C1c1c(Cl)cccc1Cl | 6 | -1 | 1 | 41*
COc1ccc(C(=O)N/N=C(\C)c2ccccn2)cc1OC | 1 | 74* | 27 | 3
COc1ccc(N(CC(=O)Nc2cccc(F)c2)S(=O)(=O)c2c(C)[nH]c(=O)[nH]c2=O)cc1 | -1 | 3 | 56* | 0
SMILES | 3CLpro inhibitor | BJeLR lethal | VHR inh abs | PrPC TRFRET
CCOC(=O)C1CCN(S(=O)(=O)c2ccc3c(c2)N(C(C)=O)CC(C)S3)CC1 (stereo unspecified) | 0 | 8 | -16 | 4
CC(C)(C)NS(=O)(=O)c1ccc(CCC(=O)Nc2ccc3c(c2)OCCO3)cc1 | 3 | -3 | 51* | 8
CCN1CCN(CCCNC(=O)c2ccc(NC(=O)C3=CSCCO3)cc2)CC1 | 1 | 0 | 52* | -2
c1coc(-c2nc(N=C3N=c4ccccc4=N3)[nH]c2-c2ccco2)c1 | · | · | · | -3
CCCCCCCCN1C(=O)[C@@H](CC(=O)N2CCOCC2)C[C@@]2(C(=O)OC)C1=C[C@H](C(C)C)O[C@@H]2C1CC1 | · | · | · | 22
Cc1c(C(=O)N2CCCCC2)c(S(=O)(=O)N(C)Cc2ccccc2)c(C)n1C | 0 | 2 | 54* | -2
O=C(Nc1ccccc1SC(=O)c1ccccc1)c1ccccc1 | · | · | · | 5
